PubChem BioAssay

Assay: compound effects on hepatocellular carcinoma cell viability – HepG2, calcein-AM fluorescence, 48 h, basal, profiling panel (AID 1164); note: test concentration not given here
Settings: higher = more signal

Going from `CCN1C(=O)[C@H]2[C@@H]3C(=CC[C@H]2C1=O)C(=O)[C@H]1O[C@H]1[C@H]3O` to `CCOC(=O)CCN1C(=O)[C@H]2[C@@H]3C(=CC[C@H]2C1=O)C(=O)[C@H]1O[C@H]1[C@H]3O`, the z-score rises from -0.929 to -0.564.

Compared with `C[C@H]1CC[C@@H](C(=O)O)N[C@@H]1c1cccc(N2CCCC2=O)c1`, `O=C1C2=CC[C@H]3C(=O)N(Cc4ccccc4)C(=O)[C@H]3[C@H]2[C@H](O)[C@@H]2O[C@H]12` is lower in z-score: 0.652 for the first, -4.47 for the second.

Compared with `CCOC(=O)CCN1C(=O)[C@H]2[C@H]3[C@H](O)[C@H](O)CC(=NO[C@@H]4O[C@H](CO)[C@@H](O)[C@H](O)[C@H]4O)[C@H]3CC[C@H]2C1=O`, `COC(=O)[C@H](C)NC(=O)CC=C[C@@H](C)[C@@H]1C=C[C@H](O)[C@@H](CO)O1` is higher in z-score: -0.898 for the first, 0.583 for the second.

Compared with `CC(CCC(=O)OC[C@H]1O[C@H](C#Cc2ccccc2)C=C[C@@H]1Oc1ccc(C)cc1)=NO[C@@H](C)c1cc(-c2c(C)cc(C)cc2C)no1`, `CC(CCC(=O)OC[C@H]1O[C@H](C#Cc2ccccc2)C=C[C@@H]1Oc1ccc(C)cc1)=NO[C@H](C)c1cn([C@@H]2COC[C@H]2O)nn1` is higher in z-score: -0.338 for the first, 0.669 for the second.

Compared with `CO[C@@H]1[C@H](O)CO[C@H]1C=Cc1ccccc1`, `COC(=O)[C@H](Cc1ccccc1)NC(=O)[C@@H](C)CO` is lower in z-score: -0.0866 for the first, -0.196 for the second.

Going from `COc1ccc(O[C@H]2C=C[C@@H](c3ccccc3)O[C@@H]2COC(=O)NCc2cccc3ccccc23)cc1` to `COc1ccc(O[C@H]2C=C[C@@H](c3ccccc3)O[C@@H]2CON=C(C)CCN2CCCc3nc(C)c(C)cc32)cc1`, the z-score rises from -0.833 to -0.491.
